Paper PMC5540273 (PLoS ONE, 2017)

Tests used:
Details in all cases: concentration: 1 μM, replicates: in singlicate; n = 1
[1] = tested on: PIP5K1A
[2] = tested on: PIP5K1C
[3] = tested on: PIP5K2B
[4] = tested on: T1, PIP5K2C
T1 construct: gene PIP4K2C

[5] = tested on: T2, PKAC-alpha
T2 construct: gene PRKACA

[6] = tested on: T3, PKAC-beta
T3 construct: gene PRKACB

[7] = tested on: PKMYT1
[8] = tested on: PKN1
[9] = tested on: PKN2
[10] = tested on: PLK1
[11] = tested on: PLK2
[12] = tested on: PLK3
[13] = tested on: PLK4
[14] = tested on: PRKCD
[15] = tested on: PRKCE
[16] = tested on: PRKCH
[17] = tested on: PRKCI
[18] = tested on: PRKCQ
[19] = tested on: PRKD1
[20] = tested on: PRKD2
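Also: KINOMEscan kinase panel screen.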

`COc1ccc(C2=C(Nc3cccc(O)c3)C(=O)NC2=O)cc1` [SB-390766] was tested, and the “%Inh” value [1] was 4%, the “%Inh” value [2] was 82% and the “%Inh” value [3] was 0%. For the same compound, the “%Inh” value [4] was 10%, the “%Inh” value [5] was 0% and the “%Inh” value [6] was 0%. The “%Inh” value [7] was 13%, the “%Inh” value [8] was 0% and the “%Inh” value [9] was 38%. For the same compound, the “%Inh” value [10] was 95.9%, the “%Inh” value [11] was 0% and the “%Inh” value [12] was 0%. The “%Inh” value [13] was 13%, the “%Inh” value [14] was 0% and the “%Inh” value [15] was 49%. For the same compound, the “%Inh” value [16] was 0%, the “%Inh” value [17] was 18% and the “%Inh” value [18] was 0%. For the same compound, the “%Inh” value [19] was 0% and the “%Inh” value [20] was 4%.
`Cc1ccc(Nc2ccnc(Nc3ccc(C)c(F)c3)n2)cc1O.Cl` [GW582868] was tested, and the “%Inh” value [1] was 27%, the “%Inh” value [2] was 47% and the “%Inh” value [3] was 5%. For the same compound, the “%Inh” value [4] was 70%, the “%Inh” value [5] was 0% and the “%Inh” value [6] was 0%. For the same compound, the “%Inh” value [7] was 0%, the “%Inh” value [8] was 23% and the “%Inh” value [9] was 0%. For the same compound, the “%Inh” value [10] was 0%, the “%Inh” value [11] was 0% and the “%Inh” value [12] was 3%. For the same compound, the “%Inh” value [13] was 0%, the “%Inh” value [14] was 0% and the “%Inh” value [15] was 6%. For the same compound, the “%Inh” value [16] was 0%, the “%Inh” value [17] was 25% and the “%Inh” value [18] was 0%. For the same compound, the “%Inh” value [19] was 0% and the “%Inh” value [20] was 0%.
`CCOc1nccc(-c2c(-c3ccc(F)cc3)ncn2C2CCNCC2)n1` [SB-249175] was tested, and the “%Inh” value [1] was 0%, the “%Inh” value [2] was 14% and the “%Inh” value [3] was 0%. For the same compound, the “%Inh” value [4] was 21%, the “%Inh” value [5] was 11% and the “%Inh” value [6] was 25%. For the same compound, the “%Inh” value [7] was 23%, the “%Inh” value [8] was 6% and the “%Inh” value [9] was 18%. For the same compound, the “%Inh” value [10] was 9%, the “%Inh” value [11] was 24% and the “%Inh” value [12] was 23%. For the same compound, the “%Inh” value [13] was 26%, the “%Inh” value [14] was 20% and the “%Inh” value [15] was 5%. The “%Inh” value [16] was 100%, the “%Inh” value [17] was 5% and the “%Inh” value [18] was 10%. For the same compound, the “%Inh” value [19] was 38% and the “%Inh” value [20] was 35%.
In the case of `CN(c1ccc2c(c1)nc(NCc1ccccc1)n2C)c1ccnc(Nc2ccc(CS(C)(=O)=O)cc2)n1.Cl` [GW811603], the “%Inh” value [1] is reported as 23%, the “%Inh” value [2] is reported as 44% and the “%Inh” value [3] is reported as 0%. The “%Inh” value [4] was 79%, the “%Inh” value [5] was 0% and the “%Inh” value [6] was 0%. The “%Inh” value [7] was 0%, the “%Inh” value [8] was 0% and the “%Inh” value [9] was 0%. The “%Inh” value [10] was 0%, the “%Inh” value [11] was 0% and the “%Inh” value [12] was 79%. The “%Inh” value [13] was 62%, the “%Inh” value [14] was 100% and the “%Inh” value [15] was 36%. For the same compound, the “%Inh” value [16] was 0%, the “%Inh” value [17] was 0% and the “%Inh” value [18] was 0%. For the same compound, the “%Inh” value [19] was 0% and the “%Inh” value [20] was 0%.
With `O=C(Nc1n[nH]c2cc(-c3cccs3)ccc12)C1CC1` [SB-731284] the “%Inh” value [1] was 21%, the “%Inh” value [2] was 96.7% and the “%Inh” value [3] was 15%. The “%Inh” value [4] was 35%, the “%Inh” value [5] was 0% and the “%Inh” value [6] was 0%. The “%Inh” value [7] was 0%, the “%Inh” value [8] was 5% and the “%Inh” value [9] was 0%. The “%Inh” value [10] was 64%, the “%Inh” value [11] was 9% and the “%Inh” value [12] was 28%. For the same compound, the “%Inh” value [13] was 29%, the “%Inh” value [14] was 17% and the “%Inh” value [15] was 11%. For the same compound, the “%Inh” value [16] was 0%, the “%Inh” value [17] was 0% and the “%Inh” value [18] was 0%. The “%Inh” value [19] was 0% and the “%Inh” value [20] was 0%.
For `Nc1ncnc2scc(-c3ccc(NC(=O)Cc4cc(F)ccc4F)cc3)c12.O=C(O)C(F)(F)F` [SB-731254-M], the “%Inh” value [1] was 0%, the “%Inh” value [2] was 0% and the “%Inh” value [3] was 0%. The “%Inh” value [4] was 0%, the “%Inh” value [5] was 13% and the “%Inh” value [6] was 15%. The “%Inh” value [7] was 23%, the “%Inh” value [8] was 4% and the “%Inh” value [9] was 26%. The “%Inh” value [10] was 9%, the “%Inh” value [11] was 66% and the “%Inh” value [12] was 47%. The “%Inh” value [13] was 35%, the “%Inh” value [14] was 27% and the “%Inh” value [15] was 2%. For the same compound, the “%Inh” value [16] was 34%, the “%Inh” value [17] was 43% and the “%Inh” value [18] was 3%. The “%Inh” value [19] was 0% and the “%Inh” value [20] was 0%.
In the case of `c1ccc(Oc2ccc(Nc3ccnc4cc(-c5ccc(CN6CCCCC6)o5)ccc34)cc2)nc1` [GW567143], the “%Inh” value [1] is reported as 9%, the “%Inh” value [2] is reported as 47% and the “%Inh” value [3] is reported as 0%. The “%Inh” value [4] was 48%, the “%Inh” value [5] was 2% and the “%Inh” value [6] was 0%. The “%Inh” value [7] was 0%, the “%Inh” value [8] was 0% and the “%Inh” value [9] was 0%. The “%Inh” value [10] was 5%, the “%Inh” value [11] was 0% and the “%Inh” value [12] was 0%. The “%Inh” value [13] was 44%, the “%Inh” value [14] was 7% and the “%Inh” value [15] was 0%. The “%Inh” value [16] was 5%, the “%Inh” value [17] was 0% and the “%Inh” value [18] was 10%. The “%Inh” value [19] was 0% and the “%Inh” value [20] was 12%.
In the case of `CC(C)NCC(Cc1ccccc1)NC(=O)c1cc(Br)c(-c2ccnc3[nH]ccc23)s1.Cl.Cl` (stereo not shown) [GSK1383281], the “%Inh” value [1] is reported as 14%, the “%Inh” value [2] is reported as 49% and the “%Inh” value [3] is reported as 17%. For the same compound, the “%Inh” value [4] was 37%, the “%Inh” value [5] was 99.4% and the “%Inh” value [6] was 99%. For the same compound, the “%Inh” value [7] was 0%, the “%Inh” value [8] was 40% and the “%Inh” value [9] was 57%. For the same compound, the “%Inh” value [10] was 0%, the “%Inh” value [11] was 13% and the “%Inh” value [12] was 38%. For the same compound, the “%Inh” value [13] was 90.1%, the “%Inh” value [14] was 84% and the “%Inh” value [15] was 89%. For the same compound, the “%Inh” value [16] was 82%, the “%Inh” value [17] was 19% and the “%Inh” value [18] was 50%. For the same compound, the “%Inh” value [19] was 75% and the “%Inh” value [20] was 71%.
